Experimental findings from PubChem BioAssay (Tox21) are described below.

Molecules are shown by their SMILES. Inconclusive results are not listed. Values without a mark were called inactive. Activity calls are given as the source filed them. The call rests on the fitted dose curve; in most records, active means well fitted inhibition curve with a large enough effect in the repeat runs; inconclusive means weak or mixed curves; inactive means flat fitted curve, though single readings scatter.
On the % scale 0 is the no-effect control and ±100 the full control effect; potency means the concentration at half of the fitted maximal effect.

Chain of Voltage-gated inwardly rectifying potassium channel KCNH2 (Homo sapiens) (Q12809 whole entry, looked up): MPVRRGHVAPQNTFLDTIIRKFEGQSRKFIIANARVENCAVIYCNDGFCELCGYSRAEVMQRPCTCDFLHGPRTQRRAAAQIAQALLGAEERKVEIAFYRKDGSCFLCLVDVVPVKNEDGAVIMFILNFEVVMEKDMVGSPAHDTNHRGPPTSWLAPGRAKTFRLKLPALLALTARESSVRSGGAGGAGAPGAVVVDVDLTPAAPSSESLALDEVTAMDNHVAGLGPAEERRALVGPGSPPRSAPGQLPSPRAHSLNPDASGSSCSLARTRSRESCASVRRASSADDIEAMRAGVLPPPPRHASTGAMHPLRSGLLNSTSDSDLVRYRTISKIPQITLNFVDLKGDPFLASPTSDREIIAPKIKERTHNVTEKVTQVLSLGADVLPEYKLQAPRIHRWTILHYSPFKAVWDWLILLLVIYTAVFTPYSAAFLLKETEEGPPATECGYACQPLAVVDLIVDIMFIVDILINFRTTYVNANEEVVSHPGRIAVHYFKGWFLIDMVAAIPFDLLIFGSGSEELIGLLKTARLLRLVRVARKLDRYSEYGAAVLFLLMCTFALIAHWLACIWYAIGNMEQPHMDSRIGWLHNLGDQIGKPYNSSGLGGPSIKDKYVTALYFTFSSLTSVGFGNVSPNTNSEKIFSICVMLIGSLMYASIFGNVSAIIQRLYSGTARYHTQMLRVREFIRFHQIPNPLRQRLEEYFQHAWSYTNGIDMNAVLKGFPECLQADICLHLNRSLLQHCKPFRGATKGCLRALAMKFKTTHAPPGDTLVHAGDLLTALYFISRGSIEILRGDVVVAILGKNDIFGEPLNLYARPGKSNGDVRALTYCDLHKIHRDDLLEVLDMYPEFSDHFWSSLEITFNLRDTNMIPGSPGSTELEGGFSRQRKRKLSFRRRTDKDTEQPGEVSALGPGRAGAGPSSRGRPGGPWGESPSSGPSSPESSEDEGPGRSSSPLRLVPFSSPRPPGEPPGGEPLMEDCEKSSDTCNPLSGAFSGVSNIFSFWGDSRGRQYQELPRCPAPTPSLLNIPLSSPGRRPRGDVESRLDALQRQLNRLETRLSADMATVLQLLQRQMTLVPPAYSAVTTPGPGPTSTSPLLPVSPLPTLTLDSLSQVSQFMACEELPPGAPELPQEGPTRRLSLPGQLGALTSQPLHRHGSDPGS

For this assay, the target named is Voltage-gated inwardly rectifying potassium channel KCNH2 (Homo sapiens) (UniProt Q12809). Nature of the assay: Human Ether-a-go-go-Related Gene (hERG) channel small molecule antagonists: fluorescence cell-based qHTS assay (AID 1671200). Further: nearly all actives have a fitted effect of over 50% in size. The note with it: hERG-U2OS cells, FluxOR thallium flux fluorescence; series mostly up to 76.8 µM; activity change, negative = inhibition: at the top concentration. From the text:
National Center for Advancing Translational Sciences [NCATS]
U.S. Environmental Protection Agency [EPA]
National Institutes of Environmental Health Sciences [NIEHS]
National Toxicology Program [NTP]
U.S. Food and Drug Administration [FDA]
Mutations in the hERG channel cause Long QT (LQT) syndrome. LQT syndrome is a cardiac disorder which can cause ventricle arrhythmia and sudden death. Additionally, compounds which block the hERG channel can cause acquired LQT syndrome. Several FDA approved drugs have been removed from the market due to their hERG blocking activity. A cell-based hERG channel inhibition assay can be used to screen chemical compounds that inhibit hERG channel. This assay measures hERG channel activity using thallium ions as surrogate ions to measure potassium into the cells.
Tox21 Assay Protocol Summary:
hERG-U2OS cells were resuspended in culture medium and dispensed into 1536-well, black wall/clear-bottom plates at 1000cells/well/3uL using a Multidrop Combi dispenser (Thermo Fisher, Waltham, MA). After plates were incubated at 37 C overnight, 3 uL of Loading Buffer provided by FluxOR II Potassium Ion Channel Assay kit (Thermo, Carlsbad, CA) was added to each well. The assay plates were then incubated at room temperature in the dark for 1h. […] After the assay plates were incubated at room temperature for 10 min, 1 uL of Stimulus Buffer provided by FluxOR II Potassium Ion Channel Assay kit was added into each well and fluorescence intensity (480nm excitation/540nm emission) was continuously measured for 2 min at 1 second intervals using a Functional Drug Screening System (FDSS) 7000EX kinetic plate reader (Hamamatsu, Japan).
(The hERG channel carries a current that helps repolarise heart muscle cells.)
With `OCC(CBr)(CBr)CBr`, the “activity change, negative = inhibition” value is -5.82%.
Still for that read-out and setting: the same measure for `CC(C)C(=O)OCC(C)(C)C(O)C(C)C` (stereo not given): 1.52%; for `CCCCCCCOC(=O)CCC`: 0.686%; for `CC[C@H]1CC[C@H](NCc2cc3c(cc2OC)[C@H]2C[C@H]2C(=O)N3C)[C@H](c2ccccc2)N1`: -7.44%.
For the compound `Cc1ccsc1C(=CCCN1CCC[C@@H](C(=O)O)C1)c1sccc1C`, the “activity change, negative = inhibition” value was -0.0113% [at 35.3 µM].
The same measure, in the same setting: the same measure for `O=C1CCCCC1C1CCCCC1` (stereo not given): 3.33%.
As to `CCOC(=O)CS`, the “activity change, negative = inhibition” value is -13.8%.
Same read-out and setting: the same measure for `CC(C)S`: -2.4%; for `CCCCCCCCCC/C=C/C#N`: -15.3%; for `CC(=O)O[C@H]1CC[C@@]2(C)C(=CC[C@@H]3[C@@H]2CC[C@]2(C)C(C(C)=O)=CC[C@@H]32)C1`: 23.3% [at 35.3 µM].
On the same count and under the same terms, the same measure for `Clc1cccc(-c2cc(Cl)cc(Cl)c2)c1`: -24.6%.
Same read-out and setting: the same measure for `N#CSCC(=O)O`: 0.516% [at 35.3 µM]; for `O=C(CCCl)NCc1ccccc1`: -2.95% [at 35.3 µM].
For `C[C@]12C(=O)OC(=O)[C@H]1[C@H]1C=C[C@@H]2C1`, the “activity change, negative = inhibition” value is 0.83%.
On the same count and under the same terms, the same measure for `O=C(O)[C@@H](O)[C@H](O)[C@H](O)[C@@H](O)C(=O)O`: -5.42% [at 35.3 µM]; for `CCCc1c2oc(C(=O)O)cc(=O)c2cc2c(=O)cc(C(=O)O)n(CC)c12`: 2.06% [at 35.3 µM]; for `Cc1cccc(C)c1NC(=O)CN1CCCCCC1`: 0.392% [at 35.3 µM].
For `COC(=O)N[C@H](C(=O)N[C@@H](Cc1ccccc1)[C@@H](O)CN(Cc1ccc(-c2ccccn2)cc1)NC(=O)[C@@H](NC(=O)OC)C(C)(C)C)C(C)(C)C`, the “activity change, negative = inhibition” value is -9.4% [at 35.3 µM].
Regarding `Cc1ccc([N+](=O)[O-])c(N)c1`, the “activity change, negative = inhibition” value was -1.64%.
Same read-out and setting: the same measure for `Oc1ccccc1C=NCc1ccccc1`: -16.5% [at 35.3 µM]; for `COC(=O)c1ccc(OC)cc1`: 2.74%.
On to `C[C@]12CCC(=O)C=C1CC[C@@H]1[C@@H]2CC[C@@]2(C)[C@H]1CC[C@]2(O)C(=O)CO`, for which the “activity change, negative = inhibition” value was -0.651% [at 35.3 µM].
Regarding `Cc1c(C(=O)NCCO)[n+](=O)c2ccccc2n1[O-]`, the “activity change, negative = inhibition” value is -0.496% [at 35.3 µM].
Take `CN(C)C(=O)NC1(c2ccccc2)CCN(CCC[C@]2(c3ccc(Cl)c(Cl)c3)CCCN(C(=O)c3ccccc3)C2)CC1`: the Potency is 2.08 µM (active).
For `Oc1ccccc1F`, the “activity change, negative = inhibition” value was 1.61%.
Still for that read-out and setting: the same measure for `C=Cc1ccccc1`: 4.91%; for `C1CSCCS1`: 2.18%; for `CO[C@@]1(NC(=O)CSCC#N)C(=O)N2C(C(=O)O)=C(CSc3nnnn3C)CS[C@@H]21`: 8.65% [at 35.3 µM].
On the same count and under the same terms, the same measure for `CCCCNCCCC`: 1.98%; for `CC(C)CCCCCCc1ccc(OCCOCCO)cc1`: -5.07%; for `O=C1N(c2ccccc2)c2ccccc2C1(Cc1ccncc1)Cc1ccncc1`: -4.46% [at 35.3 µM].
As to `CCC(=O)c1ccc2c(c1)N(CCCN(C)C)c1ccccc1S2`, the Potency is 9.52 µM (active).
`ClC(Cl)Cl`: the “activity change, negative = inhibition” value was 2.34%.
The same measure, in the same setting: the same measure for `O=C(O)[C@@H]1CSCN1`: -1.65% [at 35.3 µM]; for `CCCCCCCCCCCCCCCCOP(=O)([O-])OCC[N+](C)(C)C`: -7.32% [at 35.3 µM].
On the same count and under the same terms, the same measure for `Cc1ccc([N+](=O)[O-])cc1Cl`: 2.22%; for `C=C(C)C(=O)OCCOP(=O)(O)O`: 1.69%; for `CN1CCN(c2c(F)cc3c(=O)c(C(=O)O)cn4c3c2SCC4)CC1`: 0.972% [at 35.3 µM].
For the compound `CCCCC1CCC(=O)O1` (stereo not given), the “activity change, negative = inhibition” value is 5.84%.
Turning to `CC1=C(O)C(=O)OC1C` (stereo not given), the “activity change, negative = inhibition” value was 2.41%.
